From PubChem BioAssay AID623996 (NMMLSC, 2012)
Measured potencies and affinities stand elsewhere. Activity calls are given as the source filed them.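 Rule for the calls: active = fitted concentration giving half the maximal Nile Red retention below 100 µM; inactive = the rest.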

target: Multidrug resistance protein CDR1 (Candida albicans) (UniProt P43071); test: Candida albicans Cdr1 pump inhibition curves – singleplex, Cherry Pick2 set, dose response (AID 623996); conditions: S. cerevisiae AD/CaCDR1, Nile Red efflux inhibition, flow cytometry; series mostly up to 100 µM; efflux inhibition response: at the top concentration
Sequence (P43071 whole entry, looked up): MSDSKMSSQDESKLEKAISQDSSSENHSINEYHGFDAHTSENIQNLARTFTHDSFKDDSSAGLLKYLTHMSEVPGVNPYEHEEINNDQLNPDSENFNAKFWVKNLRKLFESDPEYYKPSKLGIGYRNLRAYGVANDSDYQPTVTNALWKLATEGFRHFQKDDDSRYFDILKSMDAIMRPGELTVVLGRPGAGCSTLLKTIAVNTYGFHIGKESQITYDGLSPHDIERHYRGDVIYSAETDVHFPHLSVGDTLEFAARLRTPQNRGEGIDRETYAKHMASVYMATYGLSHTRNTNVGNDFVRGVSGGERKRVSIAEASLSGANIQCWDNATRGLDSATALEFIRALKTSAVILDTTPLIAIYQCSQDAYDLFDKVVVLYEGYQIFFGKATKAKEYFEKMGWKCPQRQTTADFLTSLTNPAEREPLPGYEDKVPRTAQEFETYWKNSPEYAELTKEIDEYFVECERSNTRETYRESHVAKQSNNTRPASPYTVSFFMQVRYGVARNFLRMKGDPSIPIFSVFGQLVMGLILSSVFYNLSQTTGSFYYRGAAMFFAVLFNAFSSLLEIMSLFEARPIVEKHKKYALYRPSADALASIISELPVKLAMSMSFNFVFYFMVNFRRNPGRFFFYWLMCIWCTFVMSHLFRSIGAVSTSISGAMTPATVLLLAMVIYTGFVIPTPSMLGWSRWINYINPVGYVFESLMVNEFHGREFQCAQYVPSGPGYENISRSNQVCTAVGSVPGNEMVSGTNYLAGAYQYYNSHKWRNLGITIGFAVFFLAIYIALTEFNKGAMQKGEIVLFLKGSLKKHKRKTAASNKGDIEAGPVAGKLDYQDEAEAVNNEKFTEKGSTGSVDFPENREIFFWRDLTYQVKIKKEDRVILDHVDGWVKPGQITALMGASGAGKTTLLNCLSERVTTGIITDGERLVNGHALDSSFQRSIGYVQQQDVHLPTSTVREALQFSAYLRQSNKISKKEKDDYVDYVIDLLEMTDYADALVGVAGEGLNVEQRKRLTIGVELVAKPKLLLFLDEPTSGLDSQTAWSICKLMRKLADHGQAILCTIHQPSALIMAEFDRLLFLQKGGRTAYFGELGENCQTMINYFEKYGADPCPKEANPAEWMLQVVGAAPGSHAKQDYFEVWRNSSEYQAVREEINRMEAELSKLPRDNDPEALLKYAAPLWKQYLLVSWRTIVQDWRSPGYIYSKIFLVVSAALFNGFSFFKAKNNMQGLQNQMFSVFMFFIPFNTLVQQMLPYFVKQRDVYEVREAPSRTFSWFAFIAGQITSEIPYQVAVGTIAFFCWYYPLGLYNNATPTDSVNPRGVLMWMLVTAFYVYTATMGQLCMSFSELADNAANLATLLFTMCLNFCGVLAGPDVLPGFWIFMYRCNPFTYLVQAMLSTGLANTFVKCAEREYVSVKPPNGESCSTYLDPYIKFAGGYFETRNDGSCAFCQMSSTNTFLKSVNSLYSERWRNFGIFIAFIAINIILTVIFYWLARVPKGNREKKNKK

Efflux inhibition response, inactive:
O=C(c1ccc2c(c1)OCO2)N1CCC2(CC1)Oc1ccc(F)cc1C(=O)C21CC(c2ccc(Cl)cc2)=NO1 (stereo not given) 26.2%
Cc1cc(C)c2sc(N(CCCN(C)C)C(=O)c3ccc(Br)s3)nc2c1 18.1%
Cc1cc(C(=O)NC2CC(C)(C)Cc3c2cnn3-c2ccc(F)cc2)no1 (stereo not given) -0.89%
O=C(C[n+]1cc(-c2ccccc2)n2c1CCC2)N1c2ccccc2Sc2ccccc21 -1.96%
COc1ccc(C(=O)NC2CC(C)(C)Cc3c2cnn3-c2ccccc2)c(OC)c1 (stereo not given) -1.18%
COc1ccccc1C(=O)OCCc1ccccc1 -0.84%
Cc1cccc2sc(N(CCCN(C)C)C(=O)c3ccc(Cl)s3)nc12 -1.4%
CCO[C@@H]1OC(C(=O)Nc2ccccc2)=C[C@H](c2ccccc2)[C@H]1CCCO -3.72%
NC1=NC[C@@H](Cc2ccc(O)cc2)N1CCCCC1CCCCC1 -2.59%
O=C(c1ccc2c(c1)OCO2)N1CCC2(CC1)Oc1ccc(F)cc1C(=O)C21CC(c2ccccc2)=NO1 (stereo not given) 118%
N#CC(C(=O)NCc1ccccc1)c1nc2ccccc2nc1N1CCCC1 (stereo not given) -3.17%
O=C(NC1CCCc2c1cnn2-c1ccccc1F)c1ccccn1 (stereo not given) -0.24%
COc1ccc(CN2C(=O)C(C)Nc3ncnc(N4CCN(c5ccccc5)CC4)c32)cc1 (stereo not given) 1.03%
C[C@@]12C(=O)Nc3ccc(Cl)cc3C(=O)N1[C@H]1c3cc(Cl)ccc3OC[C@@H]1[C@@H]2c1ccccc1 1.33%
COc1cccc(N2CCN(C(=O)C3CCCN(c4ncnc5c4nc4n5CCCCC4)C3)CC2)c1 (stereo not given) -1.74%
Cc1ccc(-c2c[n+](CC(=O)N3c4ccccc4Sc4ccccc43)c3n2CCC3)cc1 -4.43%
O=C(C1CCCN(c2ncnc3c2nc2n3CCCCC2)C1)N1CCN(c2ccccc2)CC1 (stereo not given) -1.77%
O=C(NCCC1=CCCCC1)C1CCC(CNc2nc(=S)[nH]c3ccccc23)CC1 (stereo not given) 56.5%
CN1Cc2cc(C(=O)c3ccccc3O)cnc2NC1=O -3.93%
CCN(CC)CCC(c1ccc(N(C)C)cc1)c1c(OC)cc(OC)c2ccc(=O)oc12 (stereo not given) -1.39%
C[C@H](CO)N1C[C@H](C)[C@@H](CN(C)S(=O)(=O)c2ccccc2)Oc2c(NC(=O)Nc3ccccc3)cccc2C1=O 52.5%
CC(C)C(=O)N1CCC2(CC1)Oc1ccc(F)cc1C(=O)C21CC(c2ccc(Cl)cc2)=NO1 (stereo not given) 86.8%
COc1ncccc1C(=O)NC1CCCc2c1cnn2-c1cc(C)cc(C)c1 (stereo not given) -0.65%
Cc1ccc(CN2C(=O)C(CC(C)C)Nc3ncnc(N4CCN(c5ccccc5)CC4)c32)cc1 (stereo not given) -4.11%
O=C(c1ccoc1)N1CCC2(CC1)Oc1ccc(F)cc1C(=O)C21CC(c2ccccc2)=NO1 (stereo not given) 140%
NC1=NC[C@H](Cc2ccccc2)N1CCCCC1CCCCC1 -3.02%
Cc1ccc(O)c(C(=O)c2cnc3c(c2)CN(C)C(=O)N3)c1 0.64%
CCCCN1Cc2cc(C(=O)c3cc(OC)ccc3O)cnc2NC1=O -3.22%
CC(C)C(=O)N1CCC2(CC1)Oc1ccc(Cl)cc1C(=O)C21CC(c2ccc(Cl)cc2)=NO1 (stereo not given) 28.3%

outcome, inactive:
CCC(=O)N1CCN(c2ccc(Cl)cc2NC(=O)c2ccc3c(c2)OCCO3)CC1
